Experimental data published in PubChem BioAssay (EPA / NIEHS).
More than one record can exist for a structure, and the calls need not agree. Activity calls are given as the source filed them. The calls were made as follows: active = hit-call score of the fitted dose curve at least 0.9, where 1 is the maximum; inactive = score below 0.9.

Legend:
[1] = target: Transcription factor E2F1 (Homo sapiens) (UniProt Q01094); experiment: ATG_E2F_CIS: Attagene CIS-FACTORIAL HepG2 Assay for human E2F Transcription Factor 1 (AID 2282935); conditions: HepG2 Attagene cis-reporter, E2F reporter RNA transcripts; actives raise or lower the signal
In short: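 HepG2 cells transiently transfected with multiplexed cis-element reporter units, dosed for 24 h. Reporter mRNA measured by RT-PCR, 6-FAM primer-extension labeling, HpaI digestion and capillary electrophoresis; bidirectional fit versus DMSO baseline.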

[2] = ATG_E_Box_CIS: Attagene CIS-FACTORIAL HepG2 Assay for human Enhancer Box (E-box) (AID 2282936); conditions: HepG2 E-box cis-reporter transcription, actives raise or lower the signal
In short: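 HepG2 cells transiently transfected with multiplexed cis-element reporter units sensing endogenous transcription factor activity; 24 h compound exposure. Reporter mRNA measured by RT-PCR, 6-FAM primer extension, HpaI digestion and capillary electrophoresis; bidirectional fit versus DMSO.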

[3] = ATG_M_61_CIS: Attagene CIS-FACTORIAL HepG2 Assay for M61 Transcription Factor (Internal Marker) (AID 2282937); conditions: HepG2 Attagene CIS-FACTORIAL M61 internal marker reporter; actives raise or lower the signal
In short: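 HepG2 cells transiently transfected with cis-element-driven multiple reporter transcription units, dosed for 24 h. Reporter mRNA measured by RT-PCR, 6-FAM primer-extension labelling, HpaI digestion and capillary electrophoresis; bidirectional fit versus DMSO baseline.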

[4] = ATG_EGR_CIS: Attagene CIS-FACTORIAL HepG2 Assay for human Early Growth Response 1 (EGR1) (AID 2282938); conditions: HepG2 Attagene CIS-FACTORIAL EGR reporter mRNA; actives raise or lower the signal
In short: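 HepG2 cells transiently transfected with cis-promoter-driven multiplexed reporter transcription units; reporter mRNA measured 24 h after compound dosing by RT-PCR, 6-FAM primer extension, HpaI digestion and capillary electrophoresis. Bidirectional fit versus DMSO baseline.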

[5] = ATG_M_19_CIS: Attagene CIS-FACTORIAL HepG2 Assay for M19 Transcription Factor (Internal Marker) (AID 2282939); conditions: HepG2 Attagene CIS-FACTORIAL M19 internal marker reporter; actives raise or lower the signal
In short: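 Internal marker readout, fitted in both directions against DMSO, from HepG2 cells carrying transfected cis-element reporter constructs; RT-PCR and capillary electrophoresis of reporter mRNA after 24 h exposure.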

[6] = ATG_ERE_CIS: Attagene CIS-FACTORIAL HepG2 Assay for Estrogen Response Element (ERE) (AID 2282940); conditions: HepG2 ERE cis-reporter, Attagene RNA transcript; actives raise or lower the signal
In short: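 After 24 h compound treatment, RNA from transfected HepG2 cells was reverse-transcribed, reporter cDNA PCR-amplified, FAM-labelled, HpaI-cut and resolved by capillary electrophoresis. ERE-driven cis reporter transcripts reflect endogenous factors; gain or loss scored against DMSO.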

[7] = ATG_Ets_CIS: Attagene CIS-FACTORIAL HepG2 Assay for human Erythroblast Transformation Specific (ETS) (AID 2282941); conditions: HepG2 ETS cis-reporter transcription, actives raise or lower the signal
In short: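 HepG2 cells transfected with multiple cis-regulated reporter units measuring endogenous ETS-driven transcription, 24 h after dosing. Reporter mRNA quantified by RT-PCR with capillary electrophoresis; bidirectional fit relative to DMSO.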

[8] = target: Hepatocyte nuclear factor 3-beta (Homo sapiens) (UniProt Q9Y261); experiment: ATG_FoxA2_CIS: Attagene CIS-FACTORIAL HepG2 Assay for human Forkhead box A2 (FOXA2) (AID 2282942); conditions: HepG2 cis-reporter transcription factor activity, 24 h; actives raise or lower the signal
In short: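 HepG2 cells transiently transfected with multiple cis-regulated reporter transcription units, dosed for 24 h. Reporter mRNA measured by RT-PCR, 6-FAM labelling, HpaI digestion and capillary electrophoresis; bidirectional fitting against DMSO baseline.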

[9] = ATG_FoxO_CIS: Attagene CIS-FACTORIAL HepG2 Assay for human Forkhead box O (FoxO) (AID 2282943); conditions: HepG2 Attagene cis-reporter, FoxO element, mRNA; actives raise or lower the signal
In short: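 HepG2 cells transiently transfected with cis-promoter-driven multiple reporter transcription units; 24 h after chemical dosing, reporter mRNA quantified by RT-PCR, fluorescent primer extension, HpaI digestion and capillary electrophoresis. Bidirectional fitting versus DMSO baseline.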

[10] = ATG_GATA_CIS: Attagene CIS-FACTORIAL HepG2 Assay for human GATA Binding Protein (AID 2282944); conditions: HepG2 GATA cis-element reporter, Attagene multiplex mRNA; actives raise or lower the signal
In short: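 Reporter transcripts from a GATA cis-regulated unit, among multiplexed reporters in transfected HepG2 cells, were measured by RT-PCR with capillary electrophoresis after 24 h dosing. Induction or loss scored relative to DMSO.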

[11] = ATG_GLI_CIS: Attagene CIS-FACTORIAL HepG2 Assay for human Zinc Finger Protein GLI1 (AID 2282945); conditions: HepG2, Attagene cis-factorial reporter mRNA, GLI element; actives raise or lower the signal
In short: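 HepG2 cells transiently transfected with cis-promoter multiplexed reporter units report endogenous transcription factor activity. After 24 h chemical exposure, reporter mRNA was quantified by RT-PCR, 6-FAM labelling, HpaI digestion and capillary electrophoresis, with bidirectional fitting against DMSO.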

[12] = target: Bile acid receptor (Homo sapiens) (UniProt Q96RI1); experiment: ATG_IR1_CIS: Attagene CIS-FACTORIAL HepG2 Assay for human Nuclear Receptor Subfamily 1 Group H Member 4 (NR1H4), IR1 submotif (AID 2282946); conditions: IR1 reporter transcription, actives raise or lower the signal
In short: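 Transient MRTU transfection, HepG2; 24 h dosing; RNA → RT-PCR → 6-FAM primer extension → HpaI digest → capillary electrophoresis fluorescence. Gain/loss of signal fitted relative to DMSO.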

[13] = ATG_GRE_CIS: Attagene CIS-FACTORIAL HepG2 Assay for human Glucocorticoid Response Elements (GRE) (AID 2282947); conditions: HepG2 GRE cis-reporter, Attagene multiplex mRNA; actives raise or lower the signal
In short: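 HepG2 cells transiently transfected with multiple cis-promoter reporter units measure endogenous TF activity; 24 h compound exposure. Reporter mRNA quantified by RT-PCR, FAM labelling, HpaI digestion and capillary electrophoresis; bidirectional fit vs DMSO baseline.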

[14] = ATG_ISRE_CIS: Attagene CIS-FACTORIAL HepG2 Assay for human Interferon Regulatory Factor 1 (IRF1) binding to an Interferon-Stimulated Response Element (ISRE) (AID 2282948); conditions: HepG2 ISRE cis-reporter (Attagene), mRNA transcription readout; actives raise or lower the signal
In short: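 Transiently transfected HepG2 cells carrying cis-element reporter units, dosed 24 hours. Reporter mRNA quantified by RT-PCR, fluorescent primer extension, HpaI digestion and capillary electrophoresis. Bidirectional fitting relative to DMSO.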

[15] = ATG_M_06_CIS: Attagene CIS-FACTORIAL HepG2 Assay for M06 Transcription Factor (Internal Marker) (AID 2282950); conditions: HepG2 Attagene CIS-FACTORIAL M06 internal marker reporter; actives raise or lower the signal
In short: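 Serves as a background control readout. Transfected HepG2 exposed to compounds for 24 h, then reporter transcripts quantified by fluorescent RT-PCR and capillary electrophoresis. Both directions fitted against DMSO baseline.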

[16] = target: Hypoxia-inducible factor 1-alpha (Homo sapiens) (UniProt Q16665); experiment: ATG_HIF1a_CIS: Attagene CIS-FACTORIAL HepG2 Assay for human Hypoxia Inducible Factor 1 (HIF1A) (AID 2282951); conditions: HepG2 Attagene cis-factorial HIF1a reporter transcription; actives raise or lower the signal
In short: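 HepG2 cells transiently transfected with multiplexed cis-promoter reporter units; reporter mRNA read 24 h after dosing by RT-PCR, 6-FAM primer-extension labelling, HpaI digestion and capillary electrophoresis. Bidirectional fit versus DMSO baseline.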

[17] = target: Hepatocyte nuclear factor 6 (Homo sapiens) (UniProt Q9UBC0); experiment: ATG_HNF6_CIS: Attagene CIS-FACTORIAL HepG2 Assay for human Hepatocyte Nuclear Factor 6 (HNF6) (AID 2282952); conditions: HepG2 Attagene cis-factorial HNF6 reporter transcription; actives raise or lower the signal
In short: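 Cells are HepG2 carrying transiently transfected cis-promoter reporter units. Treatment lasts 24 h, after which reporter transcripts are reverse-transcribed, amplified, FAM-labelled and sized by capillary electrophoresis. DMSO serves as baseline.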

[18] = target: Heat shock factor protein 1 (Homo sapiens) (UniProt Q00613); experiment: ATG_HSE_CIS: Attagene CIS-FACTORIAL HepG2 Assay for human Heat Shock Transcription Factor 1 (HSE) (AID 2282953); conditions: HepG2 HSE cis-reporter, Attagene RNA transcription; actives raise or lower the signal
In short: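 Endogenous transcription factor activity in transiently transfected HepG2, read as reporter mRNA by RT-PCR with fluorescent capillary electrophoresis after 24 h. Gain or loss of signal fitted versus DMSO baseline.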

[19] = ATG_MRE_CIS: Attagene CIS-FACTORIAL HepG2 Assay for human Metal Responsive Element (MRE) (AID 2282954); conditions: HepG2 MRE cis-reporter transcription, Attagene multiplex; actives raise or lower the signal
In short: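 HepG2 cells transiently transfected with multiple cis-element reporter units measure endogenous MTF1-driven transcription. After 24 h compound exposure, reporter mRNA is quantified by RT-PCR with 6-FAM labelling, HpaI digestion and capillary electrophoresis; bidirectional fits versus DMSO.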

[20] = ATG_M_32_CIS: Attagene CIS-FACTORIAL HepG2 Assay for M32 Transcription Factor (Internal Marker) (AID 2282949); conditions: HepG2 Attagene cis-factorial M32 reporter, mRNA; actives raise or lower the signal;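 also: background control marker of the multiplexed CIS panel rather than a real target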
In short: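 Internal background marker read-out: RT-PCR/capillary electrophoresis fluorescence of reporter transcripts from transiently transfected HepG2 cells after 24 h chemical exposure. Activity fitted bidirectionally relative to DMSO negative control.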

Measured: AC50

Transcription factor E2F1 (Homo sapiens), sequence (Q01094 whole entry, looked up): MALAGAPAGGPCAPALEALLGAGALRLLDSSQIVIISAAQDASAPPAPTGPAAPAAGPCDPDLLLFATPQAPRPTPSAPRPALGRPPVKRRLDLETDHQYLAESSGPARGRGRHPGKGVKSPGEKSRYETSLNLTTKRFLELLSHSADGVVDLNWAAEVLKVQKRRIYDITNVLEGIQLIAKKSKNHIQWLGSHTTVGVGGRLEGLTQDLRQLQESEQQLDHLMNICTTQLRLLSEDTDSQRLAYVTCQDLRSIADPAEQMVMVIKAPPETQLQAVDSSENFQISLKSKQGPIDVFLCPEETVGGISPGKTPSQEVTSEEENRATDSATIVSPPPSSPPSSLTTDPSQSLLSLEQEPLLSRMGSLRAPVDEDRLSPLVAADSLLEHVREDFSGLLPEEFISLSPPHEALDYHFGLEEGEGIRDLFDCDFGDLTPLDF
Hepatocyte nuclear factor 3-beta (Homo sapiens), sequence (Q9Y261 whole entry, looked up): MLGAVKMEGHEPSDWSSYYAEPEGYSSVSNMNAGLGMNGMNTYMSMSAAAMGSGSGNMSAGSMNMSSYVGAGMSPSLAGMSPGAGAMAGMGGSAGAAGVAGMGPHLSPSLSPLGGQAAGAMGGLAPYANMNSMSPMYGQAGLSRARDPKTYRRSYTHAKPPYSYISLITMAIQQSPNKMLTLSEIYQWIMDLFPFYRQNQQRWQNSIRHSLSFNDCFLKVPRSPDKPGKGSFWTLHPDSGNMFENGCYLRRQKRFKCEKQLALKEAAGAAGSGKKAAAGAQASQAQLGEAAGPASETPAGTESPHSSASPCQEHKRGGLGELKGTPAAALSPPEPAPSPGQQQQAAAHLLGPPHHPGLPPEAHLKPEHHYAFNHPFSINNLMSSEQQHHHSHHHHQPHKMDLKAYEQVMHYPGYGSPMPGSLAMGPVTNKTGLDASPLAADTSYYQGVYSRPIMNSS
Bile acid receptor (Homo sapiens), sequence (Q96RI1 whole entry, looked up): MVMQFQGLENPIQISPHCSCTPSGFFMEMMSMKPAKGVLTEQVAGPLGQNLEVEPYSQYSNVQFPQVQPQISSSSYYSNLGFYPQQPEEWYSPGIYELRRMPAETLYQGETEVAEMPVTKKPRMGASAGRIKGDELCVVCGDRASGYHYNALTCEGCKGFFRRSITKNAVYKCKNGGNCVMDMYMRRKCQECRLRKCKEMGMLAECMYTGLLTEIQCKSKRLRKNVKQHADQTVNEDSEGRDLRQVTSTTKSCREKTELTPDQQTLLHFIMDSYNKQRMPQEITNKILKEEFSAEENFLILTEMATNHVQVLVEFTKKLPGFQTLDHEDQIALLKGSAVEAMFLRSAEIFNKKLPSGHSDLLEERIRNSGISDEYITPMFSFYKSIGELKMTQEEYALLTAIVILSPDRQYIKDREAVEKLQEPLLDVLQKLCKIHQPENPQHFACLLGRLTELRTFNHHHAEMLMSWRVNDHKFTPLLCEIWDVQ
Heat shock factor protein 1 (Homo sapiens), sequence (Q00613 whole entry, looked up): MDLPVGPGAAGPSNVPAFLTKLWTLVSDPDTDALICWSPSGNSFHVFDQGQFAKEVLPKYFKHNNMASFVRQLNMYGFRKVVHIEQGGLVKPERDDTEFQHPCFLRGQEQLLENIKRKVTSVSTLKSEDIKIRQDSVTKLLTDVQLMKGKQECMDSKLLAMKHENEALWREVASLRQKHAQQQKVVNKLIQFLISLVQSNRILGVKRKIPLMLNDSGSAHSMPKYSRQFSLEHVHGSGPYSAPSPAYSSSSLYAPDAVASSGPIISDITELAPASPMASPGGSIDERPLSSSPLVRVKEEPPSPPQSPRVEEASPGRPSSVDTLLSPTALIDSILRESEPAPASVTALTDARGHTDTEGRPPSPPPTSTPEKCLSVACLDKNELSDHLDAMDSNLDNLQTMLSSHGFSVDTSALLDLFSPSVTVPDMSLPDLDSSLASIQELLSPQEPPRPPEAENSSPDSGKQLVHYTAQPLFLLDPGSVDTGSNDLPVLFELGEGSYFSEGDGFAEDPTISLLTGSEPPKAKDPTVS
Hepatocyte nuclear factor 6 (Homo sapiens), sequence (Q9UBC0 whole entry, looked up): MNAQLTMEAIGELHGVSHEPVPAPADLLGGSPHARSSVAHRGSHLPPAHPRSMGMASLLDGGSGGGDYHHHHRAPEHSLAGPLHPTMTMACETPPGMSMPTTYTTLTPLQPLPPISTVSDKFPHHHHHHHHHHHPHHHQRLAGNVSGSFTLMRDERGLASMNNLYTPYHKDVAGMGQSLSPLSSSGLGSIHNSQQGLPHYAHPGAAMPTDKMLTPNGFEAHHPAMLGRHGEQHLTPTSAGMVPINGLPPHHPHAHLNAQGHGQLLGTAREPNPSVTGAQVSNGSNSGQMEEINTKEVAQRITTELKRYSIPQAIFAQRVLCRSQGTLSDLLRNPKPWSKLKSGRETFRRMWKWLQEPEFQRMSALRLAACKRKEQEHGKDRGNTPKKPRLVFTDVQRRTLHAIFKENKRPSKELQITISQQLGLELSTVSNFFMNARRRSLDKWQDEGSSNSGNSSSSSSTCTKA
Hypoxia-inducible factor 1-alpha (Homo sapiens), sequence (Q16665 whole entry, looked up): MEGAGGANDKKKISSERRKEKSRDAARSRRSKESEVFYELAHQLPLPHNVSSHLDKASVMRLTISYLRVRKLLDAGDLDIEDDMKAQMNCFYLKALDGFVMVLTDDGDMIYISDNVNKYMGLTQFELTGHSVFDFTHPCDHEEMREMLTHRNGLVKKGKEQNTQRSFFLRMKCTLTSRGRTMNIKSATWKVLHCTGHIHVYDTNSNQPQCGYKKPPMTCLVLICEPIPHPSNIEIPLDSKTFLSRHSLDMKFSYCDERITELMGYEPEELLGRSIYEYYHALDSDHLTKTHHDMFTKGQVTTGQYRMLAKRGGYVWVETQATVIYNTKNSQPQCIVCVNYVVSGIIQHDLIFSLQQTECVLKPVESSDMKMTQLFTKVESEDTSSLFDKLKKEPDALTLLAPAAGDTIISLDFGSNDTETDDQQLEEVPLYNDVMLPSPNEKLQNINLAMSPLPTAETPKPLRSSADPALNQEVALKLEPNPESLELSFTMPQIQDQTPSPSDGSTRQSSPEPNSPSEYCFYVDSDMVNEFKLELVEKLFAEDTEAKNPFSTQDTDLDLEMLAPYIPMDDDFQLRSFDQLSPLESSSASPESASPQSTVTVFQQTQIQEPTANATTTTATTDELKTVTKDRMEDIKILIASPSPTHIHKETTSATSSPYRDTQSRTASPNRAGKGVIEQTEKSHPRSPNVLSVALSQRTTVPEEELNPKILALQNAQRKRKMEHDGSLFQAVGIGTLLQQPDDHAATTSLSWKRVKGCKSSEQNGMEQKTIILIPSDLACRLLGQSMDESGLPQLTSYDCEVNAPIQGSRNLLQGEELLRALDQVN

CCCN(CCC)c1c([N+](=O)[O-])cc(C(F)(F)F)c(N)c1[N+](=O)[O-]
active: [9] 50 µM | [16] 13 µM | [17] 50 µM | [18] 81 µM | [19] 32.5 µM
not listed: [20]
inactive: all other assays above

CCCCOC(=O)C(C)Oc1ccc(Oc2ccc(C(F)(F)F)cn2)cc1 (stereo unspecified)
not listed: [16] | [20]
inactive: all other assays above

Cc1nn(C)c(Oc2ccccc2)c1C=NOCc1ccc(C(=O)OC(C)(C)C)cc1
active: [4] 0.934 µM | [18] 9.45 µM | [19] 1.88 µM
not listed: [16] | [20]
inactive: all other assays above

CCOC(=O)C(C)Oc1ccc(Oc2cnc3cc(Cl)ccc3n2)cc1 (stereo unspecified)
not listed: [18] | [20]
inactive: all other assays above

CCOC(=O)c1ccc(O)cc1
inactive: [1] | [2] | [3] | [4] | [5] | [7] | [8] | [9] | [10] | [11] | [12] | [13] | [14] | [15] | [16] | [17] | [18]
active: [2] 167 µM

CCN(Cc1c(F)cccc1Cl)c1c([N+](=O)[O-])cc(C(F)(F)F)cc1[N+](=O)[O-]
active: [6] 1.81 µM
not listed: [13] | [19] | [20]
inactive: all other assays above

O=C(Nc1ccc([N+](=O)[O-])cc1Cl)c1cc(Cl)ccc1O
active: [4] 0.894 µM
not listed: [16] | [19]
inactive: all other assays above

CCCCOC(=O)[C@@H](C)Oc1ccc(Oc2ccc(C(F)(F)F)cn2)cc1
active: [6] 59.1 µM
not listed: [16] | [19] | [20]
inactive: all other assays above

COC(=O)c1cccc(C)c1S(=O)(=O)NC(=O)Nc1nc(OCC(F)(F)F)nc(N(C)C)n1
not listed: [16] | [19] | [20]
inactive: all other assays above

O=C(c1ccccc1)C1CCCCC1
active: [6] 17.4 µM [middle of 4 runs]
not listed: [16] | [19] | [20]
inactive: all other assays above

CCCOC(=O)c1ccc(C(=O)OCCC)nc1
not listed: [20]
inactive: all other assays above

N#CSCSc1nc2ccccc2s1
active: [2] 6.89 µM | [14] 3.07 µM | [18] 18.1 µM
inactive: [1] | [2] | [3] | [4] | [5] | [6] | [7] | [8] | [9] | [10] | [11] | [12] | [13] | [14] | [20] | [15] | [16] | [17] | [18] | [19]

C[C@]12CC[C@@H]3c4ccc(O)cc4C[C@@H](CCCCCCCCCS(=O)CCCC(F)(F)C(F)(F)F)[C@H]3[C@@H]1CC[C@@H]2O (stereo partly specified)
not listed: [16] | [19] | [20]
inactive: all other assays above
